In ChEMBL document CHEMBL4513216, “Probing the Open Global Health Chemical Diversity Library for Multistage-Active Starting Points for Next-Generation Antimalarials” (ACS Infect Dis, 2020) one finds INHIBITION data, which are given here for 102 molecules.

The campaign covered roughly 69,000 compounds. About 8,600 (12%) showed an effect of 50% or more. What follows is part of a selection rich in strong results, with near analogues and random picks from the rest.

For this test, the system named is Plasmodium berghei. The experiment in a line: Screen against P. berghei liver stage (PbLuc), transformed with Luciferase, at 10uM. The class given is functional, HepG2. To be noted: tested at 10 uM.
With `CC(NC(=O)NCc1ccc(Cl)cc1)c1ccccn1` (configuration not stated), the INHIBITION was 13.5%. Turning to `CC(=O)N1CC[C@@H]2CN(C(=O)c3ccco3)CCO[C@@H]2C1`, the INHIBITION came out at 48.3%. The same measure for `CN(C)CCn1c2c(ccc1=O)CCN(Cc1cnn(C)c1)CC2`: -3.26%. `CCOCc1nnc(NCc2cccnc2)o1`: the INHIBITION stood at -0.897%. Turning to `Cc1ccccc1CN(C)CC(O)COCc1ccccc1Cl` (configuration not stated), the INHIBITION is on record as 60%.

For `Cc1cc(NC(=O)CNC2CCc3nc(C(C)C)nn3C2)no1` (configuration not stated), the INHIBITION stood at -7.31%. `Nc1cc(CC2COc3ccccc3C2)ccn1` (configuration not stated): the INHIBITION is given as 57.9%. With `O=C(c1ccc(Cl)cc1)N1CCCn2nnc(Cn3cccn3)c2C1`, the INHIBITION amounted to 10.8%.

As to `COc1ncccc1CNC(=O)NC1CCOc2ccccc21` (configuration not stated), the INHIBITION is listed as 29.6%. With `CNc1nc(CNC(=O)Nc2cccc(C(C)OC)c2)cs1` (configuration not stated), the INHIBITION was determined as 13.957%. Regarding `Cc1cc(C(=O)N2CCc3nnc(N)cc3C2)c(C)n1-c1cccnc1`, the INHIBITION is given as 11.8%. With `Cc1noc(C)c1C(=O)NCC(c1ccsc1)N(C)C` (configuration not stated), the INHIBITION was determined as -38.7%. For `COc1ccc(Cl)cc1Nc1nc(N)c(C(C)=O)s1` the value was 9.32%.

On to `CN1CCCC1CNC(=O)CCCOc1ccc(Br)cc1` (configuration not stated), for which the INHIBITION was -62.6%. As to `O=C(COc1cccc2c1CCC2=O)NCC(F)(F)F`, the INHIBITION was found to be 20%. For `Cn1nc(C(=O)N2CCOCC2)cc1C(=O)Nc1ncc(Cl)cc1Cl` the value was -0.71%. Take `CN(C)c1nc2c(c(=O)[nH]1)CCN(C(=O)c1cccc3nccnc13)C2`: the INHIBITION is given as 6.8%. As to `COc1ccc(OC)c2c(C)cc(N(C)CCCO)nc12`, the INHIBITION stood at 51.1%. Turning to `Cc1nc(CC(=O)N2CCCN(c3ccc(C#N)cc3)CC2)cs1`, the INHIBITION came to -11.8%. In the case of `NCCc1n[nH]c(=O)n1-c1cccc2ccccc12`, the INHIBITION is given as 30%. The same measure for `CSCCC(NC(=O)C1CC1)C(=O)N(C)Cc1ccsc1` (configuration not stated): 42.6%; for `CN1CCN(CCCN(C)S(=O)(=O)CC2CCCCC2)CC1`: 54.4%; for `CC(C)(C)SCC(=O)NC(C)(C(N)=O)c1cccc(Cl)c1` (configuration not stated): -19.5%. Turning to `CCc1nnsc1C(=O)NCc1nnc2n1CCCCC2`, the INHIBITION is 41.4%. The same measure for `Cc1[nH]ncc1CCCNC(=O)N1CCOC(C)C1` (configuration not stated): -1.95%.

As for `CC(C)(C)c1nc(CN(Cc2cccs2)C2CCS(=O)(=O)C2)cs1` (configuration not stated), the INHIBITION came to 59.4%.

Take `CCOc1nnc(CN(CC)CC(=O)NC(C)C)s1`: the INHIBITION is listed as 39.9%. With `CNc1cc(C)nc(NCc2cc(C)cc3c(C)c(C)[nH]c23)n1`, the INHIBITION is given as 76.7%. Turning to `CCN1CCN(C(C)CNC(=O)Nc2nnc(C(C)C)s2)CC1` (configuration not stated), the INHIBITION was found to be -11.6%. `COc1nn(C)c2c1CCCN(C(=O)c1ccc(C)c(F)c1)C2`: the INHIBITION turned out to be -8.94%. As to `N#CCC1CC(c2ccc(F)cc2)=NO1` (configuration not stated), the INHIBITION is 12.6%. For the molecule `O=C(O)CN1CCC(C(F)(F)F)CC1`, the INHIBITION amounted to 2.4%.

`CCN1CC2(CCC1=O)CCN(C(=O)C(O)c1cccc(Cl)c1)CC2` (configuration not stated): the INHIBITION is 71.1%. For `CC(=O)N1CCCC1c1cc(N2CCN(CC(C)(C)C)CC2)cc(C)n1` (configuration not stated) the value was 51.5%; for `CNS(=O)(=O)c1ccc(CNC(=O)Nc2cc(C)on2)s1`, 24.3%; for `COc1ccc(CNC(Cc2ccsc2)c2ccc(C)cn2)cc1OC` (configuration not stated), 44.3%.

Turning to `COCCn1c2c(ccc1=O)CC(NCc1cnn(C)c1)CC2` (configuration not stated), the INHIBITION amounted to 55.7%. On to `CCOc1ccccc1C(=O)NCc1nncn1C1CC1`, for which the INHIBITION worked out at 11.4%. Consider `COCCO[C@H]1CCN(C(=O)c2ccoc2C)[C@H]1Cc1cnn(C)c1`, for which the INHIBITION is reported as 14.1%. For `Cc1nc(CCN(C)C(=O)CN2C(=O)OC[C@@H]2c2ccccc2)no1` the value was 44.3%; for `CN(C)CCN1CCOCC12CCN(C(=O)C1CC1)CC2`, 6.55%; for `CN(Cc1ccccc1F)Cc1cc2c(cc1Br)OCCO2`, 76.2%. The same measure for `Cn1cnnc1C1CCN(C(=O)c2cc(-c3ccccc3)on2)CC1`: 51%. For the molecule `CCCC1CN(CC(C)C)C(=O)c2cccnc2O1` (configuration not stated), the INHIBITION was 6.34%. The same measure for `O=C(O)c1ccn(-c2ccccc2NS(=O)(=O)c2cccc(F)c2)n1`: 30.3%; for `OC[C@H]1CCCN1c1nccc(-c2cncnc2C2CCCCC2)n1`: 64.9%. The same measure for `COc1cccc(C2c3c(n[nH]c3C)N=C3COC(=O)C32)c1OC` (configuration not stated): -7.77%; for `Cc1ccc(CN2CCn3c(C(=O)N(C)C)cnc3C2)s1`: 42.1%; for `O=C(c1ccncc1)N1C[C@H]2CC[C@@H](C1)N(C(=O)C1CCCC1)C2`: -3.48%.

For `O=S(=O)(CCNCc1cc(O)c2cc(F)ccc2n1)N1CCCC1`, the INHIBITION is recorded as 58.2%. For `CCCn1c(N2CCCC2)nc2c(C)nn(C)c2c1=O`, the INHIBITION was 44.05%. On to `Cc1ccc(CN2C[C@@H]3CCCO[C@@H]3[C@H](NC(=O)CC3CC3)C2)s1`, for which the INHIBITION is recorded as 49.3%. Take `NC(=O)N1CC[C@@H]2O[C@H](COCC(=O)N3CCCC3)CC[C@@H]21`: the INHIBITION is reported as -27.9%. The same measure for `CN(C)[C@@H]1CCN(c2ncc(F)cn2)[C@H]1Cc1ccccc1`: -101%. Turning to `CCc1cc(NCCCNS(C)(=O)=O)nc(-c2ccccn2)n1`, the INHIBITION is on record as 12.4%.

For `CC[C@@H](Cn1ncc2ccccc2c1=O)NC(=O)c1cnccn1`, the INHIBITION came out at -3.94%. Turning to `OC(CNCc1nnc2ccccn12)c1ccc2c(c1)OCCCO2` (configuration not stated), the INHIBITION is 17%. Consider `Cc1csc(CN2CC[C@H]3C[C@@H](c4nnc(C)[nH]4)O[C@@H]3C2)n1`, for which the INHIBITION stood at 72.3%. On to `CCS(=O)(=O)NCCN1CCN(C(C#N)c2ccccc2)CC1` (configuration not stated), for which the INHIBITION was found to be 19.4%. `COC[C@@H]1CCC[C@]12CN(S(=O)(=O)c1cccs1)CCO2`: the INHIBITION amounted to 54.1%.

For the molecule `CCOc1cc(NC(=O)N2CCOC3(CCC3)C2)ccc1C`, the INHIBITION worked out at 2.45%.

Turning to `Cc1n[nH]c(C)c1C(N)C(=O)NCCc1csc(C(C)C)n1` (configuration not stated), the INHIBITION is listed as -10.8%. `CCc1ncc2c(n1)CN(Cc1cnc(C)cn1)CC2`: the INHIBITION came out at 25.2%. For the molecule `CCNC(=O)c1ccc(NC2CCOC3(CCCC3)C2)nn1` (configuration not stated), the INHIBITION is 24.6%.

Turning to `CSC(C)C(=O)NCc1ccnc(N2CCN(C)CC2)c1` (configuration not stated), the INHIBITION turned out to be -11.98%. Regarding `Cc1[nH]ccc1C(=O)N1CCN(C)C2(CCC(=O)N(C)CC2)C1` (configuration not stated), the INHIBITION was -2.39%. Consider `O=C(NCCn1ccc(-c2ccncc2)n1)C1CC1`, for which the INHIBITION is reported as 52.6%. For `FC(F)(F)c1ccnc(N2C[C@H]3CCN(c4cccnc4)C[C@H]3C2)n1` the value was 5.96%. The same measure for `CN(C(=O)Cn1nc(-c2ccc(F)cc2)oc1=O)c1ccccc1`: 42.6%; for `O=C(C1CC(c2ccccc2)=NO1)N1CCCCc2ccccc21` (configuration not stated): -15%. For `Cc1noc(C)c1C(=O)NCc1ccnc(OCC(F)(F)F)c1` the value was 63.6%.

For the molecule `Cc1cc(C)nc(NC2CC(=O)N(C)C2)n1` (configuration not stated), the INHIBITION came to 63.3%. Consider `CN(Cc1cnn(C)c1)C(=O)NCCc1ccc2c(c1)OCO2`, for which the INHIBITION is recorded as -24.75%. In the case of `COC1CCN(c2ccc(F)cc2CN(C)S(C)(=O)=O)CC1`, the INHIBITION was 4.52%.

`Cc1cc(-c2nn(C)c(Cl)c2CN2CCOC(C(=O)O)C2)no1` (configuration not stated): the INHIBITION is reported as 17.6%.

For the molecule `Cc1cc(C)n(C2CN(CC(=O)N(C)Cc3ccc(C)o3)C2)n1`, the INHIBITION was determined as 71.9%. For `Cc1nn(C)c(C)c1S(=O)(=O)N1C[C@@H]2C[C@@H](C)O[C@@H]2C1`, the INHIBITION amounted to 8.74%. For `Cc1nnc(CN2CCCC2c2ccc(Cl)c(Cl)c2)o1` (configuration not stated), the INHIBITION is reported as 21.5%. On to `Cc1cnn(CC2CCCN2C(=O)c2ccc(OCC3CC3)nc2)c1` (configuration not stated), for which the INHIBITION is on record as -15%. Take `CNCC1CCC(c2cc(CN(C)S(=O)(=O)N(C)C)n(C)n2)CC1` (configuration not stated): the INHIBITION amounted to 44.3%. With `CN(Cc1cccc2ncccc12)C(=O)CCC(F)(F)F`, the INHIBITION worked out at 19.7%.

On to `NC(=O)CC1CCN(C(=O)NCCc2ccc(Cl)s2)CC1`, for which the INHIBITION was determined as -17.6%.

In the case of `COc1ccnc(N2C[C@@H](NS(=O)(=O)N(C)C)[C@H](C(C)C)C2)n1`, the INHIBITION worked out at -15.6%. `CCOCCN1C[C@H](c2cccc(OC)c2)[C@@H](N)C1`: the INHIBITION came to 39.9%. As to `Cc1cccn2c(=O)cc(OC(=O)c3ccccc3Cl)nc12`, the INHIBITION is on record as 26.7%. Regarding `CN(CC1CCOC1)c1ccc(Br)cn1` (configuration not stated), the INHIBITION is 44.2%.

Turning to `CCN1CCC2(CN(C(C)=O)CC23CCN(CC2CC2)CC3)C1=O` (configuration not stated), the INHIBITION turned out to be -23.3%. With `CS(=O)(=O)c1cnc(C2CCCC2)nc1C1CCCNC1` (configuration not stated), the INHIBITION is recorded as 16.5%.

With `CNC(=O)C1(CCCc2cnccn2)CCN1CCc1ccccc1` (configuration not stated), the INHIBITION stood at 23.8%.

With `Cc1ccc(OC2(C(=O)NC(C)c3csc(C)n3)CCNCC2)cc1` (configuration not stated), the INHIBITION is recorded as 41.2%. Regarding `CCN(CC)C(=O)CNC(=O)c1ccc(-c2ccsc2)nc1C`, the INHIBITION was 34.5%. Regarding `CC(=O)NCCNC(=O)CN1CCCC(Cn2cncn2)C1` (configuration not stated), the INHIBITION is on record as 29.7%.

As for `Cc1n[nH]cc1CNCC1(c2cccc(F)c2)CCOCC1`, the INHIBITION stood at -11.9%. With `O=C(Cc1cccc(F)c1)N1CCn2cc(Cn3cccn3)nc2C1`, the INHIBITION is 26.4%.

As for `CN(C)CCN1CCOCC2(C1)CN(Cc1ccco1)CCO2` (configuration not stated), the INHIBITION was determined as 26.7%.

On to `Cc1cc(C(=O)NCc2cnn(C)c2C)nc(N2CCCCCC2)n1`, for which the INHIBITION came out at -7.53%. Regarding `CN(Cc1ccncc1)C1COC2(CCN(Cc3ccccn3)CC2)C1` (configuration not stated), the INHIBITION was found to be 52%. `N#Cc1ccccc1CN1CCc2sccc2C1`: the INHIBITION worked out at 60.4%. Take `CN1CCN(C2CCN(c3ccnc(-c4ccccc4)n3)CC2)C1=O`: the INHIBITION is 91.1%.

For `Cc1nc2cc(=O)[nH]n2c(C)c1CC(=O)NCc1ccoc1`, the INHIBITION was 15.465%. Regarding `Cn1nc(C2CCNC2)c2c(C(=O)NCC(F)(F)F)cc(C3CC3)nc21` (configuration not stated), the INHIBITION is recorded as 47.4%.

With `CN(Cc1ccccn1)C(=O)c1nn(C)c2c1CCN(CC1CC1)C2`, the INHIBITION came to 48.2%.
